From the OligoGym collection come the findings set out here.
Further: reference of the scale not given here.

For the first assay, the target named is GPR123. Put plainly: pooled miR-30 sensor sort-seq; sequence = guide strand. The following applies: shRNA.
Consider TGCATCTTGGCGCAGCACGGGG, for which the sensor-assay potency score (higher = more potent) is -1.59.
Turning to TCGTTCTGCAGCACGGAGGCGC, the sensor-assay potency score (higher = more potent) was -0.763.
For the sequence TAGCAATTTACCCTTGGGCAGC, the sensor-assay potency score (higher = more potent) is -1.23.
Turning to TTCTTGGTCACCTGCTTGTAGA, the sensor-assay potency score (higher = more potent) was -1.61.
As for TTTTCCAGGGTCCCGTTCGGAT, the sensor-assay potency score (higher = more potent) was -1.35.
Still for that read-out and setting: then AACAGGAACAGCGTGAAGGCGG, with -0.39; and TTCTGCAGCACGGAGGCGCCGG, with -0.928.
Regarding TGTGTGCGCAGCTCGTACCTGC, the sensor-assay potency score (higher = more potent) is -0.983.
Regarding TAATTCCTGATGTTCGTGGCAG, the sensor-assay potency score (higher = more potent) was -0.373.
Same read-out and setting: then TCGCAGTGCATCTTGGCGCAGC, with -1.13.
TGTAGAATAGTGCAGCACGATG gave a sensor-assay potency score (higher = more potent) of -1.66.
Sequence TTCTAGCAATTTACCCTTGGGC came in with a sensor-assay potency score (higher = more potent) of -1.05.

Another assay has as its target GPR137. The assay is described as above. The following applies: shRNA.
Sequence TCACTATGACAGGAGCAGCAAG showed a sensor-assay potency score (higher = more potent) of -1.58.
Consider TAATCGAAGGTGTCCAGCCGGC, for which the sensor-assay potency score (higher = more potent) was -0.771.
Still for that read-out and setting: as for TGGTCAGACACATTGTACCAGC, the figure is -1.27.
